Experimental data: PubChem BioAssay

target: Tumor necrosis factor receptor superfamily member 10B (Homo sapiens) (UniProt O14763); assay: viability loss of caspase-8 NB7 cells with TRAIL – with/without TRAIL, luminescence panel, confirmation (AID 651596); conditions: NB7 neuroblastoma + caspase-8, TRAIL sensitization, NB7 Caspase-8, with TRAIL, mean of runs, at 10 µM, stronger effect = higher value
Sequence (O14763 whole entry, looked up): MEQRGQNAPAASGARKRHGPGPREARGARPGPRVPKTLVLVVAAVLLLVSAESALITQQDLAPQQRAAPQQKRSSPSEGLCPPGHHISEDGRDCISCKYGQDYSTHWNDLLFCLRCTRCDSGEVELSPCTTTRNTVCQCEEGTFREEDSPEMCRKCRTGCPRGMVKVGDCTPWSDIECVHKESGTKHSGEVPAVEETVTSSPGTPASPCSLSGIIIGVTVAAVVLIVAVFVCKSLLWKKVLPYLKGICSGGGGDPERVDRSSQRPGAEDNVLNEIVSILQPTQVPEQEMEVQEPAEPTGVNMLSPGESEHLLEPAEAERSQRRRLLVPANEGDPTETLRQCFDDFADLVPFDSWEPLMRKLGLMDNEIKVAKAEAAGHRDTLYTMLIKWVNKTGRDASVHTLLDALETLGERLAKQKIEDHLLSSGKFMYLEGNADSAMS

Compound | activity [%]
COC(=O)c1ccc(/C=C/c2nc3ccccc3c(=O)[nH]2)cc1 | 60.9
CCOc1ccc(-c2cc(C(=O)N3CCC(C)CC3)c3ccccc3n2)cc1 | 53.4
CCOc1ccc(NC(=O)Nc2cccs2)cc1 | 63.8
CCCCCCCn1c2c(c(=N)c3ccccc31)CCC2 | 64.8
CN(C(=O)COC(=O)c1cnc(Cl)c(Cl)c1)C1CCCCC1 | 68.5
COC(=O)c1ccc(/C=C(\C#N)c2ccccn2)cc1 | 51
Cc1cc2nc(-c3ccc(SCC(=O)Nc4nccs4)nc3)[nH]c2cc1C | 58
C(=C\c1ccco1)/c1nc2ccccc2[nH]1 | 57.9
Cc1nc2cc(NC(=O)Nc3cccc([N+](=O)[O-])c3)ccc2n1C | 64.2
O=C(ONC1=NCCCCC1)c1ccc(Cl)cc1 | 89.3
O=C(NC(=O)c1ccccc1)Nc1ccccc1 | 54.2
O=C(N/N=C/c1cccc(OC(=O)c2ccco2)c1)c1ccc(F)cc1 | 57.1
CN(C)CCCN(C(=O)c1ccc(S(=O)(=O)N2CCCc3ccccc32)cc1)c1nc2ccc(F)cc2s1 | 55.7
O=c1[nH]c(=S)[nH]c2c1C(c1ccc(Cl)c(Cl)c1)OC(CCc1ccccc1)C2 (centres undefined) | 57.9
O=C(NNC(=O)c1cc(OCC(F)(F)F)ccc1OCC(F)(F)F)c1ccc(Cl)c(Cl)c1 | 63.5
Nc1ccccc1C(=O)NN=Cc1cccc([N+](=O)[O-])c1 | 66.6
Cc1ccn2cc(C(=O)Nc3ccc4c(c3)OCCO4)nc2c1 | 58.2
Cn1nnc(NC(=O)c2ccc(C(C)(C)C)cc2)n1 | 58.1
CCCCC1CCC(C(=O)N(CCC(C)C)c2c(N)n(CCCC)c(=O)[nH]c2=O)CC1 (centres undefined) | 90.3
